These are literature values, as cited in PubChem BioAssay AID977611.

In general, Kd refers to the concentration at which binding is half-saturated.

In all, about 3,900 compounds went through this assay and about 3,900 (100%) were called active. Cut-off not given; nearly all actives show Kd up to about 4200 µM. The set was probably picked from earlier hits. This is one part of the list. Where a SMILES comes first, the peptide text is derived from it. Square brackets hold non-standard residues; d marks the D form. Residues, ends and D or L forms follow the SMILES beside them. Bridges are numbered along the chain shown (N, C = ends). Peptide text beside a SMILES is read from it. [ ]: non-standard residue; d: D form. Orn(CH(NH2)2) = NC(N)NCCC[C@H](N)C(=O)O; Lys(Me2) = CN(C)CCCC[C@H](N)C(=O)O

This data set in a line: PubChem AID 977611. The following applies: PDB protein-ligand complexes, literature Kd.

In the case of `CC[C@H](C)[C@H](NC(=O)[C@@H](N)CC(=O)O)C(=O)N[C@@H](CC(=O)O)C(=O)N[C@H](C(=O)N[C@@H](CCSC)C(=O)NCC(=O)N[C@@H](CC(C)C)C(=O)O)C(C)C` (H-DIDVMGL-OH), where the note is “protein: Rhodopsin, PDB entry 4pxf”, the Kd was 800 µM (active).

As for H-AIIGLMVGGVV-OH, the Kd (protein: ponezumab Fab, PDB entry 3u0t) is 0.0003 µM (active).

For `CC(C)C[C@H](NC(=O)[C@@H](NC(=O)[C@@H]1CCCN1C(=O)[C@@H]1CCCN1C(=O)[C@@H]1CCCN1)[C@@H](C)O)C(=O)N1CCC[C@H]1C(=O)N[C@@H](CCCCN)C(=O)N1CCC[C@H]1C(=O)N[C@@H](C)C(=O)N[C@@H](C)C(=O)N1CCC[C@H]1C(=O)O` (H-PPPTLPKPAAP-OH), the dissociation constant (Kd) (protein: Nebulette, PDB entry 4f14) is 12.9 µM (active).

Turning to `CC(C)C[C@H](NC(=O)[C@@H]1CCCN1C(=O)[C@H](CCCNC(N)N)NC(=O)[C@@H]1CCCN1C(=O)[C@@H]1CCCN1)C(=O)N1CCC[C@H]1C(=O)N[C@H](C(=O)N[C@@H](C)C(=O)N1CCC[C@H]1C(=O)NCC(=O)N[C@@H](CO)C(=O)N[C@@H](CO)C(=O)N[C@@H](CCCCN)C(=O)N[C@H](C(=O)O)[C@@H](C)O)C(C)C` (H-PP[Orn(CH(NH2)2)]PLPVAPGSSKT-OH), the Kd (protein: Fny(SH3 domain, 82 - 148), PDB entry 1azg) is 16 µM (active).

Consider H-PPPLPP-OH, for which, where the note is “protein: WW domain of Formin-binding protein 11(FBP11), PDB entry 1ywi”, the dissociation constant Kd was 371 µM (active).

For the molecule `CC(C)C[C@@H](C=O)NC(=O)[C@H](CC(C)C)NC(=O)[C@@H]1CCCN1C(=O)[C@H](CCCCN)NC(=O)[C@@H]1CCCN1C(=O)[C@H](C)NC(=O)[C@@H](NC(=O)[C@@H]1CCCN1C(=O)[C@H](CCCNC(N)N)NC(=O)[C@@H]1CCCN1C(=O)[C@@H]1CCCN1C(=O)[C@@H]1CCCN1)[C@@H](C)O` (H-PPP[Orn(CH(NH2)2)]PTAPKPLL-aldehyde), where the note is “protein: Mona/GadsSH3C, PDB entry 2w10”, the dissociation constant Kd is 0.17 µM (active).

For the molecule `O=C(O)CNC(=O)[C@@H]1CCCN1C(=O)[C@@H]1CCCN1C(=O)CNC(=O)[C@@H]1CCCN1C(=O)[C@@H]1CCCN1C(=O)CNC(=O)[C@@H]1CCCN1C(=O)[C@@H]1CCCN1` (H-PPGPPGPPG-OH), for the setting “protein: PROLYL 4-HYDROXYLASE SUBUNIT ALPHA-1, PDB entry 4bt9”, the Kd is 144 µM (active).

For the molecule `O=C(O)[C@@H]1CCCN1C(=O)[C@@H]1CCCN1C(=O)[C@@H]1CCCN1C(=O)[C@@H]1CCCN1C(=O)[C@@H]1CCCN1C(=O)[C@@H]1CCCN1C(=O)[C@@H]1CCCN1C(=O)[C@@H]1CCCN1C(=O)[C@@H]1CCCN1` (H-PPPPPPPPP-OH), the Kd (protein: PROLYL 4-HYDROXYLASE SUBUNIT ALPHA-1, PDB entry 4btb) is 9.8 µM (active).

With `COC(=O)c1cccc2[nH]ccc12`, for the setting “protein: DNA REPAIR AND RECOMBINATION PROTEIN RADA, PDB entry 4b35”, the Kd was 1300 µM (active).

Consider `CC1C(=O)OC2=C1C=COC2` (stereo unspecified), for which, for the setting “protein: Hydrolase, alpha/beta fold family protein, PDB entry 4jym”, the Kd is 9.05 µM (active).

As to `C=C(C)/C=C/[C@H]1[C@@H](C)CCCC1(C)C`, the equilibrium dissociation constant (Kd) (protein: Cellular Retinal Binding Protein, PDB entry 4ciz) was 0.051 µM (active).

`CC(C)C(=O)C[N+]1=C2N=C(N3CCOC[C@H]3C)CC(=O)N2CC[C@H]1C(F)(F)F`: the Kd (protein: PHOSPHATIDYLINOSITOL 3-KINASE CATALYTIC SUBUNIT TYPE 3 Vsp34, PDB entry 4uwl) was 0.0027 µM (active).

Regarding `Cn1cnc2nc(N)[nH]c(=O)c21`, where the note is “protein: rRNA N-glycosidase, PDB entry 4i47”, the dissociation constant (Kd) was 0.12 µM (active).

For `NCC(=O)NCC(=O)NCC(=O)N[C@@H](CO[P+](O)(O)O)C(=O)NCC(=O)NCC(=O)NCC(=O)O`, the dissociation constant (Kd) (protein: 14-3-3 protein, PDB entry 1a37) was 0.12 µM (active).

Regarding `OC[C@H]1O[C@@H](Sc2ccc3ccccc3c2)[C@H](O)[C@@H](O)[C@H]1O`, under “protein: PA-I GALACTOPHILIC LECTIN, PDB entry 4a6s”, the Kd is 6.3 µM (active).

On to `CC[C@H](C)[C@@H]1NC(=O)[C@H](CCCCN)NC(=O)[C@H](Cc2ccccc2)NC(=O)CNC(=O)[C@H](Cc2ccc(O)cc2)NC(=O)[C@H](CC(C)C)NC(=O)[C@H](CCCNC(N)N)NC(=O)[C@@H](NC(=O)CN)CSSC[C@@H](C(=O)NCC(=O)O)NC(=O)CNC(=O)[C@H](Cc2cnc[nH]2)NC1=O` (H-GC[Orn(CH(NH2)2)]LYGFKIHGCG-OH; disulfide 2-12), for which, under “protein: Casein kinase II subunit alpha, PDB entry 4ib5”, the dissociation constant Kd is 0.56 µM (active).

On to `CC[C@H](C)[C@@H]1NC(=O)[C@H](Cc2cnc[nH]2)NC(=O)[C@H]([C@@H](C)CC)NC(=O)[C@H](CCCNC(N)N)NC(=O)[C@@H](N)CSSC[C@@H](C(=O)O)NC(=O)[C@H]([C@@H](C)O)NC(=O)[C@H](Cc2ccc(O)cc2)NC(=O)[C@H](Cc2ccccc2)NC(=O)[C@H](C)NC(=O)[C@H](CCCNC(N)N)NC(=O)CNC(=O)[C@@H]2CCCN2C(=O)CNC1=O`, for which the Kd (protein: Fab mAb 447-52D Light Chain, PDB entry 4m1d) was 0.023 µM (active).

Regarding `COc1cc2c(Nc3ccc(NC(=O)c4ccccc4)cc3)ncnc2cc1O`, under “protein: Bifunctional protein GlmU, PDB entry 4e1k”, the dissociation constant (Kd) was 0.5 µM (active).

Turning to `NC(N)NC[C@H]1Cc2ccccc2[C@@H]1NC(=O)C(=O)Nc1ccc(Cl)c(F)c1`, the Kd (protein: HIV-1 glycoprotein, PDB entry 4i54) was 0.11 µM (active).

In the case of `NCCCCCC(=O)N[C@H]1Cc2ccccc2[C@@H]1Cc1ccc2c(c1C(=O)O)OCO2`, the dissociation constant (Kd) was 752 µM (active) (protein: INTEGRASE, PDB entry 4cgi) and 1460 µM (active) (protein: INTEGRASE, PDB entry 4cgj).

Take `O[P+](O)(O)O[P+](O)(O)O[P+](O)(O)O`: the dissociation constant (Kd) runs as follows: (protein: DNA primase small subunit, PDB entry 4lil) 12.5 µM (active); (protein: Thiamine-triphosphatase, PDB entry 3tvl) 100 µM (active).

For `C[C@@H](O)[C@H](NC(=O)[C@@H]1CCCN1C(=O)[C@H](CO[P+](O)(O)O)NC(=O)[C@@H](N)Cc1ccc(O)cc1)C(=O)N[C@@H](CO[P+](O)(O)O)C(=O)N1CCC[C@H]1C(=O)N[C@@H](CO)C(=O)N[C@@H](Cc1ccc(O)cc1)C(=O)N[C@H](C=O)CO[P+](O)(O)O`, for the setting “protein: CTD INTERACTING DOMAIN of RNA processing factor SCAF8, PDB entry 3d9k”, the Kd is 19 µM (active).

Take `C[C@@H](O)[C@H](NC(=O)[C@@H]1CCCN1C(=O)[C@H](CO[P+](O)(O)O)NC(=O)[C@@H](N)Cc1ccc(O)cc1)C(=O)N[C@@H](CO)C(=O)N1CCC[C@H]1C(=O)N[C@@H](CO)C(=O)N[C@@H](Cc1ccc(O)cc1)C(=O)N[C@@H](CO[P+](O)(O)O)C(=O)N1CCC[C@H]1C=O`: the dissociation constant Kd (protein: CTD INTERACTING DOMAIN of RNA processing factor SCAF8, PDB entry 3d9l) was 68 µM (active).

With `CNc1nc(C)c(-c2nc(Nc3cccc(C(=O)N4CCOCC4)c3)ncc2C#N)s1`, the dissociation constant (Kd) (protein: CYCLIN-DEPENDENT KINASE 2, PDB entry 4bcq) is 0.147 µM (active).

In the case of `C[C@H](N)C(=O)N[C@@H](CCCNC(N)N)C(=O)N[C@H](C(=O)N[C@@H](CCCCN)C(=O)N[C@@H](CCC(N)=O)C(=O)N[C@H](C(=O)N[C@@H](C)C(=O)N[C@@H](CCCNC(N)N)C(=O)N[C@@H](CCCCN)C(=O)N[C@@H](CO)C(=O)O)[C@@H](C)O)[C@@H](C)O`, where the note is “protein: BHC80 PHD domain, PDB entry 2puy”, the Kd is 30 µM (active).

In the case of `C[C@H](N)C(=O)N[C@@H](CCCNC(N)N)C(=O)N[C@H](C(=O)N[C@@H](CCCCN)C(=O)N[C@@H](CCC(N)=O)C(=O)N[C@H](C(=O)N[C@@H](C)C(=O)N[C@@H](CCCNC(N)N)C(=O)N[C@@H](CCCCN)C(=O)O)[C@@H](C)O)[C@@H](C)O`, the Kd (protein: Histone-lysine N-methyltransferase NSD3, PDB entry 4gnf) is 450 µM (active).

As for `C[C@H](N)C(=O)N[C@@H](CCCNC(N)N)C(=O)N[C@H](C(=O)N[C@@H](CCCCN(C)C)C(=O)N[C@@H](CCC(N)=O)C(=O)N[C@H](C(=O)O)[C@@H](C)O)[C@@H](C)O` (H-A[Orn(CH(NH2)2)]T[Lys(Me2)]QT-OH), the dissociation constant (Kd) was 77 µM (active) (protein: WD-repeat protein 5(WDR523), PDB entry 2o9k) and 5 µM (active) (protein: bromodomain PHD finger transcription factor, PDB entry 2fsa).

Take `C[C@H](N)C(=O)N[C@@H](CCCNC(N)N)C(=O)N[C@H](C(=O)N[C@@H](CCCCN)C(=O)N[C@@H](CCC(N)=O)C(=O)N[C@H](C(=O)O)[C@@H](C)O)[C@@H](C)O` (H-A[Orn(CH(NH2)2)]TKQT-OH): the Kd (protein: Histone-lysine N-methyltransferase NSD3, PDB entry 4gne) was 3400 µM (active).
